AC50 and outcome data for eight compounds are collected here from PubChem BioAssay (EPA / NIEHS).

The AC50 is the concentration giving half of the maximal activity seen.

“And” between values parts separate entries of the source, which are not always exact repeats. Identical values can stand only once. Results filed as inconclusive are left out. A structure can be active in one record and inactive in another. The source made the active and inactive calls. The calls were made as follows, unless noted: active = hit-call score of the fitted dose curve at least 0.9, where 1 is the maximum; inconclusive = response in the unintended direction; inactive = score below 0.9.

Assay [1] addresses mouse Estrogen Receptor alpha (Era), Esr1 (gene 13982) (UniProt P19785). The experiment in a line: NVS_NR_mERa: NovaScreen (NVS) Nuclear Receptor Binding Assay for mouse Estrogen Receptor alpha (Era) (AID 2283378).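 Also: hit means loss of bound radioligand signal relative to DMSO.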 Summed up:
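Extracted mouse Era incubated with tritiated or iodinated radioligand plus test chemical, 18 h. Bound fraction separated on filters, counted by scintillation. DMSO = negative control/baseline; duplicate single-point at 25 uM, then concentration-response follow-up.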

Assay [2] has as its target Estrogen receptor (Homo sapiens) (UniProt P03372). The experiment in a line: OT_ERa_GFPERaERE_0480: Odyssey Thera (OT) 8-hour HeLa Transcription Induction Assay for Estrogen Receptor (AID 2283381; active = hit-call score of the fitted dose curve at least 0.9, where 1 is the maximum; inactive = score below 0.9). The method in brief: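 HeLa cells dosed with compound and imaged by fluorescence microscopy at 8 h; GFP induction from an ERE reporter quantified by high-content image analysis and fitted as gain of signal against DMSO baseline.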

For assay [3] the target is unchanged. As to the kind of experiment: OT_ERa_GFPERaERE_0120: Odyssey Thera (OT) 2-hour HeLa Transcription Induction Assay for Estrogen Receptor (AID 2283382). The method in brief: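 HeLa cells were dosed with test chemical and read 2 hours later for GFP-ERα/ERE-linked fluorescent protein induction by fluorescence microscopy. Gain-of-signal was fitted relative to DMSO baseline, quantified by high content image analysis.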

In assay [4] the target is Retinoic acid receptor RXR-alpha (Homo sapiens) (UniProt P19793). As to the kind of experiment: OT_NURR1_NURR1RXRa_0480: Odyssey Thera (OT) 8-hour HEK293T Protein Complementation Assay for Nurr1/retinoid X receptor (RXR) (AID 2283385). Summed up:
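HEK293T cells expressing Nurr1 and RXRα fused to reporter fragments were dosed with compound for 8 hours. Complex formation was read as fluorescence intensity and analysed as gain of signal against DMSO as baseline.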

The target is the same in assay [5]. As to the kind of experiment: OT_NURR1_NURR1RXRa_1440: Odyssey Thera (OT) 24-hour HEK293T Protein Complementation Assay for Nurr1/retinoid X receptor (RXR) (AID 2283386). The method in brief: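 HEK293T cells were dosed with compound and read 24 h later by fluorescence intensity in a protein-fragment complementation format, where Nurr1–RXRα interaction reconstitutes a split reporter. Activity was fitted as gain of signal relative to DMSO baseline.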

The target of assay [6] is Peroxisome proliferator-activated receptor gamma (Homo sapiens) (UniProt P37231). As to the kind of experiment: OT_PPARg_PPARgSRC1_0480: Odyssey Thera (OT) 8-hour Protein-Complementation Assay for Peroxisome Proliferator-activated Receptor Gamma / SRC-1 Co-activator (AID 2283387).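 Also: nuclear to cytoplasmic split Venus YFP fluorescence ratio reporting PPARg SRC-1 interaction.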 The method in brief:
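Protein-fragment complementation of split Venus YFP reports PPARg/SRC-1 interaction in HEK293T (transfected 48 h before treatment), exposed 8 h. Readout: N/C fluorescence ratio at 488 nm from imaging, Draq5 for segmentation, positive fit relative to DMSO.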

Assay [7] has the same target. As to the kind of experiment: OT_PPARg_PPARgSRC1_1440: Odyssey Thera (OT) 24-hour Protein-Complementation Assay for Peroxisome Proliferator-activated Receptor Gamma/ SRC-1 Co-activator (AID 2283388).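 Also: nuclear to cytoplasmic ratio of reconstituted Venus YFP fluorescence in fixed imaged cells.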 Summed up:
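Protein-fragment complementation between PPARg and coactivator SRC-1 was measured by fluorescence imaging in transiently transfected HEK293T cells after 24 h treatment. Signal was quantified as N/C ratio in the 488 nm channel, with DMSO as negative control.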

Assay [8] is described as follows: CEETOX_H295R_OHPREG: CeeTox H295R High-throughput Steroidogenesis Assay for OH-Pregnenolone (OHPREG) (AID 2283434; active = hit-call score of the fitted dose curve at least 0.9, where 1 is the maximum; inactive = score below 0.9). To be noted: actives raise or lower the signal. Summed up:
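H295R cells pre-stimulated 48 h with 10 uM forskolin, then exposed 48 h to chemical in 0.1% DMSO. 17alpha-hydroxypregnenolone in medium quantified by MTBE extraction and HPLC-MS/MS; bidirectional fit versus DMSO, viability checked by MTT.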

Assay [9] is described as follows: CEETOX_H295R_OHPROG: CeeTox H295R High-throughput Steroidogenesis Assay for OH-Progesterone (OHPROG) (AID 2283435; active = hit-call score of the fitted dose curve at least 0.9, where 1 is the maximum; inactive = score below 0.9). The conditions noted are these: actives raise or lower the signal. Summed up:
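H295R human adrenal cells were prestimulated 48 h with 10 uM forskolin, then exposed 48 h to test chemical (0.1% DMSO final). 17alpha-hydroxyprogesterone in medium was measured by HPLC-MS/MS after MTBE extraction; bidirectional fitting vs DMSO.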

In assay [10] the target is human Norepinephrine Transporter (NET), SLC6A2 (gene 6530) (UniProt P23975). The experiment in a line: NVS_TR_hNET: NovaScreen (NVS) Transporter Assay for human Norepinephrine Transporter (NET) (AID 2283377).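 Also: displacement of radioligand from human NET seen as loss of scintillation signal.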 The method in brief:
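Cell-free radioligand binding using CHO-derived membrane protein expressing human NET, read by filter scintillation counting 1 h after dosing; loss of signal vs DMSO. Initial duplicate screen at 25 uM, actives retested in concentration series.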

Assay [11] has as its target Bile acid receptor (Homo sapiens) (UniProt Q96RI1). The experiment in a line: OT_FXR_FXRSRC1_0480: Odyssey Thera (OT) 8-hour HEK293T Protein-Complementation Assay for Farnesoid X receptor/SRC-1 Co-activator (AID 2283383). The method in brief: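 HEK293T cells expressing FXR and SRC-1 fused to reporter fragments were dosed with compound for 8 h; fluorescence from the reconstituted reporter marked co-activator recruitment. Gain of signal was fitted against the DMSO baseline.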

Assay [12] has the same target. As to the kind of experiment: OT_FXR_FXRSRC1_1440: Odyssey Thera (OT) 24-hour HEK293T Protein-Complementation Assay for Farnesoid X receptor/SRC-1 Co-activator (AID 2283384). Summed up:
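HEK293T cells were dosed with compound and read 24 h later by fluorescence intensity from protein-fragment complementation reporting FXR/SRC-1 co-activator interaction. Gain of signal was fitted relative to DMSO negative control as baseline.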

The target of assay [13] is Estrogen receptor beta (Homo sapiens) (UniProt Q92731). As to the kind of experiment: OT_ER_ERbERb_1440: Odyssey Thera (OT) 24-hour HEK293T Protein-Complementation Assay for Estrogen Receptor-beta/-beta Homodimer (AID 2283380).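 Also: scored as signal increase over DMSO baseline for both agonists and antagonists.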 Summed up: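 HEK293T cells stably expressing ER beta LBD (aa 310-547) homodimer fragment-complementation reporter, dosed 24 h. Cells formaldehyde-fixed, Draq5-stained; gain in nuclear (agonist) or nuclear plus cytoplasmic (antagonist) fluorescence versus DMSO read by laser scanning cytometry.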

The nature of assay [14]: CEETOX_H295R_ESTRADIOL: CeeTox H295R High-throughput Steroidogenesis Assay for Estradiol (AID 2283440; active = hit-call score of the fitted dose curve at least 0.9, where 1 is the maximum; inactive = score below 0.9;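 also: estradiol secreted into medium quantified by LC-MS/MS after dansyl derivatisation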). To be noted: actives raise or lower the signal. Summed up: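 Estradiol secreted into the medium was measured by tandem mass spectrometry after liquid-liquid extraction and dansylation. Human H295R cells had been forskolin-primed (10 uM, 48 h) before a 48 h chemical exposure with 0.1% DMSO.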

Chain of Bile acid receptor (Homo sapiens) (Q96RI1 whole entry, looked up, the tested form may be a part): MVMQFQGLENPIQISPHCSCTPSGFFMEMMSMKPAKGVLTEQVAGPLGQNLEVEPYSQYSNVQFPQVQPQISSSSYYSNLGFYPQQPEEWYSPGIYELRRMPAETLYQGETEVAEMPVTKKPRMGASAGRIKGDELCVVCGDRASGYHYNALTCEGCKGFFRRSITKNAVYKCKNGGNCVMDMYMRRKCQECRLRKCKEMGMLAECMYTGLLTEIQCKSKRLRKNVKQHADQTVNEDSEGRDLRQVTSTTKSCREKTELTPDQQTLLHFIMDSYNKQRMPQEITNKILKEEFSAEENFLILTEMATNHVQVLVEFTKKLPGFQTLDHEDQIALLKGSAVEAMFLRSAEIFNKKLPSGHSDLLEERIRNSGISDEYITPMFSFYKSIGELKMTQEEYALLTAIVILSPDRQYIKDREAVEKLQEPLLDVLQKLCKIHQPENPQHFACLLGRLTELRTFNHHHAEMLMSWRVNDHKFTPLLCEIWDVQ
Chain of Peroxisome proliferator-activated receptor gamma (Homo sapiens) (P37231 whole entry, looked up, the tested form may be a part): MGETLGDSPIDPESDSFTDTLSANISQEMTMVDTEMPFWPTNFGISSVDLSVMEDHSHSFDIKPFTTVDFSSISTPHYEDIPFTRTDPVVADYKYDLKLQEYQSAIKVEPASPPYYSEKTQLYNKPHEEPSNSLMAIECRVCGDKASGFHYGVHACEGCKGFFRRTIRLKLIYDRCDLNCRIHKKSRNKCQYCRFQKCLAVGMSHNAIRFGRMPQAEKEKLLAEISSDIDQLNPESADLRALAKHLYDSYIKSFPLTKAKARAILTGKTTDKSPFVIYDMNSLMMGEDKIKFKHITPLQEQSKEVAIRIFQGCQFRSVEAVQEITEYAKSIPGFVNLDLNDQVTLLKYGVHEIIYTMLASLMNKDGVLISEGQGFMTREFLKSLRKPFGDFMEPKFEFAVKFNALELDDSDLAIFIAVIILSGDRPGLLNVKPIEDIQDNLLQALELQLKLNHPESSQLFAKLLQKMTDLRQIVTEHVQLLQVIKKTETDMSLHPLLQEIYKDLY
Chain of Retinoic acid receptor RXR-alpha (Homo sapiens) (P19793 whole entry, looked up, the tested form may be a part): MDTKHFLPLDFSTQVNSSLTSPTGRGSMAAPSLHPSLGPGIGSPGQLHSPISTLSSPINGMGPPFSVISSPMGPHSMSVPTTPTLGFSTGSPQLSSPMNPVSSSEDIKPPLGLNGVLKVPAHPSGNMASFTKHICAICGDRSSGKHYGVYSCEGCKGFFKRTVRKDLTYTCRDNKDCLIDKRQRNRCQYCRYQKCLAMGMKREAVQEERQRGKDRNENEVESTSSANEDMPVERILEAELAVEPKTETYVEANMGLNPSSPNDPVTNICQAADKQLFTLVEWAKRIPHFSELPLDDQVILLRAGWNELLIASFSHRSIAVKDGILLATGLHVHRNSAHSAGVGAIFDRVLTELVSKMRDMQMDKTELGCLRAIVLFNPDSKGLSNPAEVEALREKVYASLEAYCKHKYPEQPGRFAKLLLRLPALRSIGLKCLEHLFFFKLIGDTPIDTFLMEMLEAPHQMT
Chain of Estrogen receptor beta (Homo sapiens) (Q92731 whole entry, looked up, the tested form may be a part): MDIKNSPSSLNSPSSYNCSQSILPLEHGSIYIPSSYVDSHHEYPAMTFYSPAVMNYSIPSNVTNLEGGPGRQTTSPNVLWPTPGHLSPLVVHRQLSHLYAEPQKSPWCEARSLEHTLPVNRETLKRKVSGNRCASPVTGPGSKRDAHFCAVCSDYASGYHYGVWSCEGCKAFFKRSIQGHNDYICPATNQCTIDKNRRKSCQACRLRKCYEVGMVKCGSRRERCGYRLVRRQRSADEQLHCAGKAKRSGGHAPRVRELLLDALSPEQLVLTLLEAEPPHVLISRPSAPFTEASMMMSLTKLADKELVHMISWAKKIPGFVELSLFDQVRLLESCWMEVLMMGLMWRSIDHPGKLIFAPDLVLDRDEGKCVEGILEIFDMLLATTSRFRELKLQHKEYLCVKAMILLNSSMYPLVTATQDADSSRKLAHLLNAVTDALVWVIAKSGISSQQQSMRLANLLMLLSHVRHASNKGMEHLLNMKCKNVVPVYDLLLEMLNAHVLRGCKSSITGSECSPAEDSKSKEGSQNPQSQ
Chain of Estrogen receptor (Homo sapiens) (P03372 whole entry, looked up): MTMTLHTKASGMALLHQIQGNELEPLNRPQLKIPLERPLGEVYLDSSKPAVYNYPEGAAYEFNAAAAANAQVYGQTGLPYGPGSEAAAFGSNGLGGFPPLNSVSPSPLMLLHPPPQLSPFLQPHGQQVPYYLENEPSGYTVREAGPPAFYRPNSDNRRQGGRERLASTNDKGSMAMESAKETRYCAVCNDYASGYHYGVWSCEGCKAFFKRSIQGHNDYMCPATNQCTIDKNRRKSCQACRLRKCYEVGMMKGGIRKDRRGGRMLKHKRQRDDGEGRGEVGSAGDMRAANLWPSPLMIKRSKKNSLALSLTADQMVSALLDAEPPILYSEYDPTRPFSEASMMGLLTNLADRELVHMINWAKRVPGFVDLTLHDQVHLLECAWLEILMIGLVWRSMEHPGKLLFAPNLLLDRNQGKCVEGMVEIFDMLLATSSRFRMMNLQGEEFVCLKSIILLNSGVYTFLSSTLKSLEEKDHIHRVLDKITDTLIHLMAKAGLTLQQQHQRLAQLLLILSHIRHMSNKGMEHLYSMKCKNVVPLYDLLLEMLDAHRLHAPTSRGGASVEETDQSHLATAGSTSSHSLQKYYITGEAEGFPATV
Chain of mouse Estrogen Receptor alpha (Era), Esr1 (gene 13982) (P19785 whole entry, looked up): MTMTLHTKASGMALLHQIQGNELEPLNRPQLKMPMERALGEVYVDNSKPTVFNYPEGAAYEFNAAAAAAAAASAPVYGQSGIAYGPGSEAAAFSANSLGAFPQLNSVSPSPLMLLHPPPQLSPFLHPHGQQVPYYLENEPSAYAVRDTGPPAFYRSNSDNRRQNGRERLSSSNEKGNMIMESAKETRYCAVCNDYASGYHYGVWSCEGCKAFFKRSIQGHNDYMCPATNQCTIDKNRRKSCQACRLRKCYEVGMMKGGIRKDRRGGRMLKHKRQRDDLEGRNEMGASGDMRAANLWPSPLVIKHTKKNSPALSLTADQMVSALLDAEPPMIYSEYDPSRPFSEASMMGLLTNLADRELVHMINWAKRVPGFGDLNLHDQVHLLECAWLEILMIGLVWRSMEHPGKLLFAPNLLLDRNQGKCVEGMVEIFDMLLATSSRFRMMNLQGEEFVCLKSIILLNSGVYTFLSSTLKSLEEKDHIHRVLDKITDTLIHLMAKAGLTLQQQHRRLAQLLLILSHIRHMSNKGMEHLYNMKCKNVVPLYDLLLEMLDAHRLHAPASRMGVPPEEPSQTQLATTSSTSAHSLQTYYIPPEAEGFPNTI
Chain of human Norepinephrine Transporter (NET), SLC6A2 (gene 6530) (P23975 whole entry, looked up): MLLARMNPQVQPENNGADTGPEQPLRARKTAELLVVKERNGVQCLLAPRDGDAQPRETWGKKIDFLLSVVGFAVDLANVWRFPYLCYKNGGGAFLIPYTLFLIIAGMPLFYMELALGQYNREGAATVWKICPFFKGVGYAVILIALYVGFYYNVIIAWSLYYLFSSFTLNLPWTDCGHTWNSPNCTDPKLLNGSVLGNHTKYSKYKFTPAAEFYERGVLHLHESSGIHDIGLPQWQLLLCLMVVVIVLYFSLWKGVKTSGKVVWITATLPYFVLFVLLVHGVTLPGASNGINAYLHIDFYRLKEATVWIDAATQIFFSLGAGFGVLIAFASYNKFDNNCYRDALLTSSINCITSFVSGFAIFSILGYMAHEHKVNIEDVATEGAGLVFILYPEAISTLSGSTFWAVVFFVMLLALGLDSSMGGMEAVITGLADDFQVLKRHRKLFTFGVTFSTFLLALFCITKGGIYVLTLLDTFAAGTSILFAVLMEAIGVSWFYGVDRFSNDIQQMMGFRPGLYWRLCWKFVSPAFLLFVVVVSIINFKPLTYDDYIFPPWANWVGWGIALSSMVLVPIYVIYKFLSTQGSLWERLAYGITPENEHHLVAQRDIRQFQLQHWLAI

`Cc1cc(-c2ccc(N)c(C)c2)ccc1N`: the concentration at half-maximal activity (AC50) was 0.999 µM (active) in assay [1]; 37.2 µM (active) in [2]; 50 µM (active) in assay [3]; 2.96 µM (active) and 10.2 µM (active) in [9]. In addition, the call in [1], in assay [2], in [3], in assay [4], in assay [5] and in assay [6] was inactive. Besides, the compound was called inactive in assay [7] and in assay [8].

As to `CCC(C)(c1ccc(O)cc1)c1ccc(O)cc1`, the AC50 is 8.33 µM (active) in [10]; 213 nM (active) [middle of 5 runs] in assay [3]; 12.1 µM (active) in [11]; 30.2 µM (active) and 32.2 µM (active) in assay [12]; 30.8 µM (active) and 67 µM (active) and 68.3 µM (active) in assay [4]; 92.5 µM (active) and 87.7 µM (active) in [5]. The compound was called inactive in assay [11], in [12], in [4], in assay [5], in assay [6] and in assay [7].

As for `Cc1ccccc1O`, the result in [13], in assay [2], in assay [3], in [4], in [5] and in [6] was inactive. Moreover, the result in assay [7] was inactive.

Consider `C[C@]12CCC(=O)C=C1CC[C@@H]1[C@@H]2CC[C@]2(C)C(=O)CC[C@@H]12`, for which the outcome in [13], in assay [2], in assay [3], in assay [12], in assay [4] and in assay [5] was inactive. In addition, the outcome in [6], in assay [7] and in [14] was inactive. Besides, the half-maximal activity concentration (AC50) is 26.8 µM (active) and 19.3 µM (active) and 27.1 µM (active) in [11]; 28.7 µM (active) and 30.7 µM (active) in [12]; 8.12 µM (active) in assay [8]; 535 nM (active) in assay [9].

Take `CO/C=C(/C(=O)OC)c1ccccc1COc1cccc(C(F)(F)F)n1`: the compound was called inactive in assay [13], in assay [2], in assay [3], in assay [4], in [5] and in [6]. Besides, in assay [7], the outcome was inactive. Moreover, the AC50 in assay [11] was 9.85 µM (active); in assay [12], 3.27 µM (active); in assay [4], 50 µM (active).

Take `Nn1cnnc1`: the compound was classed as inactive in assay [13], in [2], in [3], in [5], in [6] and in assay [7].

On to `CCC(C)c1cc([N+](=O)[O-])cc([N+](=O)[O-])c1O` (stereo not given), for which the outcome in assay [13], in assay [2], in [3], in [12], in [4] and in assay [5] was inactive. For the same compound, the outcome in assay [6] and in [7] was inactive.

On to `O=S(=O)(O)C(F)(F)C(F)(F)C(F)(F)C(F)(F)F`, for which the compound was classed as inactive in assay [13], in assay [2], in [3], in assay [4], in assay [5] and in assay [6]. Moreover, in assay [7], the compound was classed as inactive.
